FBW7 act = human FBW7 E3 ligase activation, primary screen; Q969H0; AlphaScreen FBW7–phospho-cyclin E peptide binding, activator screen; normalized activity (activation), % at 26.1 µM; 650,000 tested, 0.13% active; in the data active = normalized activity above about 1.9%;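 also: purified mutant Fbw7 with reduced substrate affinity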
MITF inh = blocks human microphthalmia-associated transcription factor | O75030 | AlphaScreen MITF homodimerization, bead proximity signal | inhibition, % at 2.6 µM | 650,000 tested, 0.91% active; in the data active = inhibition above about 50%
Target sequence (O75030 whole entry, looked up): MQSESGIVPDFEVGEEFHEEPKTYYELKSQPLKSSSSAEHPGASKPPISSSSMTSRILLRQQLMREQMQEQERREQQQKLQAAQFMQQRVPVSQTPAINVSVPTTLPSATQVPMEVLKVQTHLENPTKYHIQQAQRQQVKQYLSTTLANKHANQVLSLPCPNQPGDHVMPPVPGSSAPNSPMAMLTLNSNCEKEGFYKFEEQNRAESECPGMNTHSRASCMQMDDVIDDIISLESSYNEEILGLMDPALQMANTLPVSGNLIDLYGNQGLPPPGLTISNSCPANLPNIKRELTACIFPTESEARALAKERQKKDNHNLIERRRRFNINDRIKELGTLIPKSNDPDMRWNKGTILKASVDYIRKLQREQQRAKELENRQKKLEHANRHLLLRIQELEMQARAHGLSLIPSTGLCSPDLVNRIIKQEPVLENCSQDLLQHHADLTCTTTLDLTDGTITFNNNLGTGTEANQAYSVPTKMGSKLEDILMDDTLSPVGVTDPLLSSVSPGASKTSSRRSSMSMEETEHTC
GPR151 activ = human GPR151 activation | Q8TDV0 | PathHunter beta-arrestin GPR151 cells, luminescence | activation, % at 11.2 µM | 650,000 tested, 1% active; in the data active = activation above about 4.9%
TEAD-YAP block = TEAD-YAP interaction inhibition; 640,000 tested, 1.4% active; inhibition, % at 9.12 µM; HEK-TIYL cells, TEAD-Gal4/YAP UAS-luciferase luminescence; in the data active = inhibition above about 32%
GPR151 confirm = human GPR151 activation, confirmation screen | shares compounds with GPR151 activ | GPR151 PathHunter beta-arrestin cells, luminescence, 90 min; % of EA-reagent control over plate median | activation, % at 11.2 µM | 6,700 tested, under 10 active | AID 1508609;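 active = mean percent activation across replicates above the confirmation screen cutoff of 4.91%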
GPR119 counter = GPR119 activation, counter-screen for GPR151 activators; GPR119 PathHunter beta-arrestin cells, luminescence, 90 min; 0 = compound-well median, 100 = enzyme-acceptor control; 6,700 tested, 0.3% active; activation, % at 11.2 µM; shares compounds with GPR151 activ;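 active = mean percent activation in the counterscreen above 29.09%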;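 also: counterscreen on off-target GPR119 to flag nonselective hits from the GPR151 activator screen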
Numbers stand for hits; – = inactive; · = not tested or not shown. This is a sample that favours compounds with a hit; in the whole collection about 3.5% have one here.

SMILES	FBW7 act	MITF inh	GPR151 activ	TEAD-YAP block	GPR151 confirm	GPR119 counter
O=C(CC1C(=O)NCCN1Cc1ccc(F)cc1)NCCc1c[nH]c2ccccc12 (centres undefined)	–	–	–	–	·	·
COc1ccccc1N1CCN(CCN2CCN(C)CC2)CC1	–	–	12.5	–	–	–
C=CCn1c(C(=O)OCC)cc2oc(C)cc21	–	–	5.7	–	–	–
CC(C)(C)n1nc(Cc2cccc3ccccc23)c2c(N)ncnc21	·	–	–	·	·	·
O=C1OC(c2ccc(Cl)cc2Cl)=N/C1=C\c1cccc(Cl)c1Cl	–	–	8.0	–	–	–
CC(C)Oc1ccc(/C=C(/NC(=O)c2ccccc2)C(N)=O)cc1	–	–	–	–	·	·
CCC(C)C(=O)Nc1cc(OC)c(OC)cc1C(=O)O (centres undefined)	–	–	7.1	–	–	–
COc1ccccc1/C=N/NC(=O)c1cc(-c2ccc(C)cc2)n[nH]1	–	–	–	–	·	·
CCOC(=O)c1ccccc1NC(=O)CN1CCN(Cc2nc3ccccc3[nH]2)CC1	–	–	–	–	·	·
CCOc1cc(/C=N/Nc2nc3c(c(=O)[nH]c(=O)n3C)n2CC(C)C)ccc1O	–	–	6.6	–	–	–
CC1(C)CC(NC(=O)C2CC(C(c3ccccc3)c3ccccc3)=NO2)CCO1 (centres undefined)	–	–	–	–	·	·
Cc1cc(NC(=O)COc2cc(F)ccc2[N+](=O)[O-])n(-c2ccccc2)n1	–	–	15	–	–	–
O=C1CSC(=S)N1c1ccc(F)cc1	–	–	–	–	·	·
O=C(Cc1ccc2c(c1)OCO2)Nc1cc(Nc2ccccc2-c2nn[nH]n2)c(F)cn1	–	–	–	–	·	·
O=C(Oc1ccccc1[N+](=O)[O-])c1ccc(F)cc1	–	–	5.9	–	–	–
COc1cccc(CN2CCNC(=O)C2CC(=O)N(C)Cc2nc(C)cs2)c1OC (centres undefined)	–	–	5.7	–	–	–
O=C1OC(c2ccc([N+](=O)[O-])cc2)=N/C1=C/c1cccnc1	–	–	–	–	·	·
CCOC(=O)C(NC(=O)/C(=C\c1ccc(F)cc1)NC(=O)c1ccccc1)C(C)C (centres undefined)	–	–	7.5	–	–	–
O=C(NC1CCCC1)N1CCN(c2nc3ccc(F)cc3s2)CC1	–	–	6.4	–	–	–
Cc1cccc(-n2nnnc2C(c2ccccc2)N2CCOCC2)c1 (centres undefined)	–	–	8.5	–	–	–
Cc1cccc(N(CC(=O)N2CCN(c3ccccc3)CC2)S(=O)(=O)c2ccccc2)c1	–	–	5.8	–	–	–
Cc1cccc(C)c1N1CCN(CC(O)C(F)(F)F)CC1 (centres undefined)	–	–	–	–	·	·
COC(=O)COc1cc(C)cc2oc(=O)c(CC(=O)OC)c(C)c12	–	–	6.1	–	–	–
O=C(NCc1ccccc1Cl)c1ccc(N2CC3CC(C2)c2cccc(=O)n2C3)c(NC(=S)Nc2ccc(Cl)cc2Cl)c1 (centres undefined)	–	–	–	–	·	·
CC1CCCN(CCCNC(=O)c2ccc3c(c2)NC(=O)C(N2CCOCC2)S3)C1 (centres undefined)	–	–	6.2	–	–	–
SMILES	FBW7 act	MITF inh	GPR151 activ	TEAD-YAP block	GPR151 confirm	GPR119 counter
O=C(O)c1cccc([N+](=O)[O-])c1C(=O)n1nnc2ccccc21	–	–	–	–	·	·
CC(C)Cn1c(=O)[nH]c2nc(-c3cnn(C)c3)cnc21	–	–	–	–	·	·
Cc1ccc(NC(=O)CSc2n[nH]c(-c3ccccc3O)n2)cc1C	–	–	–	–	·	·
CCOC(=O)c1c(C)[nH]c(C(=O)N/N=C\c2ccccc2)c1C	–	–	–	–	·	·
COc1cc(/C=C2/C(=N)N3OC(C)=CC3=NC2=O)ccc1OCCOc1cccc(C)c1	–	–	–	–	·	·
O=C(Nc1ccc(Cl)cn1)c1ccc(Cl)cc1Cl	–	–	7.0	–	–	–
O=C(N/N=C/c1cc([N+](=O)[O-])ccc1O)C(=O)Nc1ccccc1OC(F)(F)C(F)F	–	–	–	–	·	·
CN(C)CCCn1c(-c2ccc([N+](=O)[O-])cc2)csc1=Nc1ccccc1	–	–	–	–	·	·
Cn1c(-c2ccc3c(c2)OCO3)cnc1NCc1cc(Br)ccc1F	–	–	–	–	·	·
O=C(N/N=C/c1cccc(O)c1)c1ccc(Br)o1	–	–	8.3	–	–	–
CC(=O)COc1cc2c(C)cc(=O)oc2cc1Cl	–	–	5.6	–	–	–
CCOc1cccc2cc(-c3csc(Nc4ccccc4C(F)(F)F)n3)c(=O)oc12	–	–	8.1	–	–	–
CN(C)C(C(=O)NC1CCCC1)c1ccc(Cl)cc1 (centres undefined)	–	–	6.0	–	–	–
O=C(O)C1C2CCC(O2)C1C(=O)Nc1ccc2c(c1)OCCO2 (centres undefined)	–	–	–	–	·	·
C#CCOc1ccc(C2C(C(=O)OC)=C(C)Nc3ncnn32)cc1 (centres undefined)	–	–	–	–	·	·
CC(=O)Nc1ccc(S(=O)(=O)Nc2ccc(C(F)(F)F)cc2[N+](=O)[O-])cc1	–	–	7.8	–	–	–
c1ccc(COc2ccc(C3Nc4cccc5cccc(c45)N3)cc2)cc1	–	–	–	–	·	·
CCn1nnc2c(Nc3cccc(C)c3)ncnc21	–	–	–	–	·	·
CN1CCN(Cc2nc(-c3ccc(F)cc3)cs2)CC1CCO (centres undefined)	–	–	–	–	·	·
CCOC(=O)c1cc2c(=O)n3ccccc3nc2n(CCCOC)c1=NC(=O)c1ccc(F)cc1	–	–	–	–	·	·
CS(=O)(=O)N(CC(=O)NCc1ccccc1)c1cccc(Cl)c1	–	–	6.1	–	–	–
CCOC(=O)Cc1csc(NC(=O)CSc2nc(C)cc(C)n2)n1	–	–	5.6	–	–	–
O=C1N(C2Cc3ccccc3C2)C[C@@H]2C[C@@H](c3ccccc3F)N3CCC[C@@]123	–	–	15.2	–	–	–
COc1ccc(CN2CCC(CO)(Cc3ccccc3)CC2)cc1Cn1cccn1	–	–	9.4	–	–	–
COC1CC2CCC(C)C(O)(O2)C(=O)C(=O)N2CCCCC2C(=O)OC(C(C)CC2CCC(O)C(OC)C2)CC(=O)C(C)/C=C(\C)C(O)C(OC)C(=O)C(C)CC(C)/C=C/C=C/C=C/1C (centres undefined)	–	–	–	–	·	·
SMILES	FBW7 act	MITF inh	GPR151 activ	TEAD-YAP block	GPR151 confirm	GPR119 counter
Cc1ccc(/C=C/C(=O)Nc2ccc(C(N)=O)cc2)o1	–	–	–	–	·	·
CC(SCc1ccccc1)C(=O)NCc1cccnc1 (centres undefined)	–	–	8.0	–	–	–
O=C(NC1CCCCC1)[C@H]1C=CCN1C(=O)C1CC1	–	–	7.4	–	–	–
CCC(C)NCCOc1ccccc1C (centres undefined)	–	–	–	–	·	·
N#Cc1ccccc1CSc1ncnc2sccc12	–	–	5.1	–	–	–
Cc1c(Cl)cccc1N(CC(=O)Nc1ccc(F)cc1F)S(C)(=O)=O	–	–	–	–	·	·

High-throughput results deposited in PubChem BioAssay by The Scripps Research Institute Molecular Screening Center.
